Assay results as given in PubChem BioAssay (NCATS).
Inconclusive results are not listed. Where a call stands in place of a potency, no number is given. The source made the active and inactive calls. Calls come from the whole dose curve; as a rule, active = well fitted inhibition curve with a large enough effect; inconclusive = small, poorly fitted or top-dose-only effect; inactive = no such curve, though single readings can be large or run the other way.

test: qHTS assay for measurement of the activity of small molecule inhibitors on Zika virus induced Caspase-3 activity in human iPSC derived neural progenitor cells (hNPCs) (AID 1224857); details: hNPCs ZIKV-induced caspase-3/7, Caspase-Glo luminescence, 6 h; series mostly up to 45.7 µM; note: nearly all actives have a fitted effect of over 65% in size
Summary of the method: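 Values are percent inhibition of virus-induced caspase-3/7 signal, scaled between uninfected cells and ZIKV-infected cells. Infection used 2 FFU/cell for 6 h after 1 h compound exposure.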

Compound	Potency
CC(C)C[C@@H](C(=O)N[C@H](C(=O)OC1CCCC1)c1ccccc1)[C@H](O)C(=O)NO	inactive
COc1c(C)c2c(c(O)c1CC=C(C)CCC(=O)O)C(=O)OC2	inactive
Cc1ccccc1C(=O)c1ccc(Nc2ccc(Br)cc2N)cc1Cl	inactive

test: qHTS assay for measurement of the activity of small molecule inhibitors on Zika virus induced Caspase-3 activity in human astrocytoma cells (AID 1224859); details: SNB-19 ZIKV-induced caspase-3/7, luminescence, 6 h; series mostly up to 45.7 µM; note: potency is the fitted concentration of half-maximal effect
Summary of the method: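 Compound added 1 h pre-infection; ZIKV 2 FFU/cell on SNB-19 cells, 6 h, 37 C/5% CO2. Caspase-Glo 3/7 luminescence; values as % inhibition of ZIKV-induced caspase activity.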

Compound	Potency
CC(C)c1onc(-c2c(Cl)cccc2Cl)c1COc1ccc(C=Cc2cccc(C(=O)O)c2)c(Cl)c1	inactive
O=C1NC(=O)C(=Cc2ccc(-c3ccc(F)cc3O)o2)S1	14.8 µM (active)
COc1cc2nccc(Oc3ccc(NC(=O)Nc4ccc(F)cc4F)c(F)c3)c2cc1OC	inactive
C#C[C@]1(O)CC[C@H]2[C@H]3CCc4cc(OC)ccc4[C@H]3CC[C@@]21C	inactive
CCC(=O)OCC(=O)[C@@]1(OC(=O)CC)[C@@H](C)C[C@@H]2[C@H]3CCC4=CC(=O)C=C[C@]4(C)[C@@]3(F)[C@@H](O)C[C@@]21C	inactive
CNC(=O)c1cc(COc2nnc(Nc3ccc(Cl)cc3)c3ccoc23)ccn1	inactive
CC(C)(C)c1nc(-c2cccc(NS(=O)(=O)c3c(F)cccc3F)c2F)c(-c2ccnc(N)n2)s1	inactive
CC(C)C[C@@H](C(=O)N[C@H](C(=O)OC1CCCC1)c1ccccc1)[C@H](O)C(=O)NO	inactive
COC1CCC(C(=O)c2ccc3nc4c(cc3c2)CCCO4)CC1 (stereo not drawn)	inactive
CC(C)(O)CC(=O)NCCn1ccc2ncnc(Nc3ccc(Oc4cccc(C(F)(F)F)c4)c(Cl)c3)c21	inactive
CC[C@H](NC(=O)[C@H](C)NC)C(=O)N1C[C@@H](O)C[C@H]1Cc1c(-c2[nH]c3cc(F)ccc3c2C[C@H]2C[C@H](O)CN2C(=O)[C@H](CC)NC(=O)[C@H](C)NC)[nH]c2cc(F)ccc12	inactive
C[C@H]1COC2=C1C(=O)C(=O)c1c2ccc2c1CCCC2(C)C	inactive
Cn1cnc(-c2cc3nccc(Oc4ccc(NC(=S)NC(=O)Cc5ccccc5)cc4F)c3s2)c1	inactive
Fc1ccc(C(c2ccc(F)cc2)N2CCN(CC=Cc3ccccc3)CC2)cc1	inactive
Cc1c(-c2cccc3c(CCCOc4cccc5ccccc45)c(C(=O)O)n(Cc4cccnc4)c23)c(COc2ccc(N3CCN([S+](=O)([O-])N(C)C)CC3)cc2)nn1C	inactive
COc1c(C)c2c(c(O)c1CC=C(C)CCC(=O)O)C(=O)OC2	inactive
N[C@@H](CC(=O)N1CCn2c(nnc2C(F)(F)F)C1)Cc1cc(F)c(F)cc1F	inactive
COc1cc(C=CC(=O)O)ccc1O	inactive

Compound	Potency
CCC(=C(CC)c1ccc(O)cc1)c1ccc(O)cc1	inactive
Cc1ccc2c(=O)c3cccc(CC(=O)O)c3oc2c1C	inactive
COc1ccc2c(c1)c(C1=C(c3c[nH]c4ccccc34)C(=O)NC1=O)cn2CCCN(C)C	inactive
CCN(CC)CCCCNc1nc2cc(Cl)c(Cl)cc2nc1-c1ccc(-c2cccs2)s1	inactive
CN[C@@H](C)[C@H]1[C@H](O)C[C@@]2(C)[C@@H]3CC[C@H]4C(C)(C)[C@@H](NC)CC[C@@]45C[C@@]35CC[C@]12C	inactive
O=S(=O)(NCCNCC=Cc1ccc(Br)cc1)c1cccc2cnccc12	inactive
CNC(=O)[C@H](CC1=CN=C2C=CCC=C12)NC(=O)[C@@H](CC(=O)NO)CC(C)C	inactive
CN1CCN(c2cccc(Nc3nc4c(-c5ccc(S(C)(=O)=O)cc5)cccn4n3)c2)CC1	inactive
COc1nccc(-c2c(-c3ccc(F)cc3)ncn2C2CCNCC2)n1	inactive
C[C@@H](O[C@H]1OCCN(Cc2n[nH]c(=O)[nH]2)[C@@H]1c1ccc(F)cc1)c1cc(C(F)(F)F)cc(C(F)(F)F)c1	inactive
CN(CC=CC#CC(C)(C)C)Cc1cccc2ccccc12	inactive
O=C1NC(=O)C(c2cnc3ccccn23)=C1c1cn2c3c(cccc13)CN(C(=O)N1CCOCC1)CC2	inactive
COc1ccc2cc1Oc1ccc(cc1)C[C@H]1c3cc(c(OC)cc3CCN1C)Oc1c(OC)c(OC)cc3c1[C@H](C2)N(C)CC3	inactive
OCCn1cc(-c2ccc3c(c2)CCC3=NO)c(-c2ccncc2)n1	inactive
CCC(C)SSc1ncc[nH]1 (stereo not drawn)	inactive
Cc1ccccc1C(=O)c1ccc(Nc2ccc(Br)cc2N)cc1Cl	inactive
Fc1ccc(CNc2ncnc3ccc(F)cc23)cc1	inactive

test: qHTS Screen of the MIPE 4.0 Collection Against Ewings Sarcoma (RDES) (AID 1259252); details: RD-ES Ewing sarcoma viability, CellTiter-Glo, 48 h; series mostly up to 45.8 µM; note: nearly all actives have a fitted effect of over 35% in size; note: potency is the fitted concentration of half-maximal effect
Summary of the method: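 After a 4 h attachment period in RPMI/5% FBS, cells were pin-dosed with test compounds; DMSO served as negative and 9.2 uM bortezomib (final) as positive control. Luminescent CellTiter-Glo signal at 48 h defined viability.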

Compound	Potency
CC(C)c1onc(-c2c(Cl)cccc2Cl)c1COc1ccc(C=Cc2cccc(C(=O)O)c2)c(Cl)c1	inactive
COc1cc2nccc(Oc3ccc(NC(=O)Nc4ccc(F)cc4F)c(F)c3)c2cc1OC	14.8 µM (active)
C#C[C@]1(O)CC[C@H]2[C@H]3CCc4cc(OC)ccc4[C@H]3CC[C@@]21C	20.9 µM (active)
CCC(=O)OCC(=O)[C@@]1(OC(=O)CC)[C@@H](C)C[C@@H]2[C@H]3CCC4=CC(=O)C=C[C@]4(C)[C@@]3(F)[C@@H](O)C[C@@]21C	inactive
CC(C)(C)c1nc(-c2cccc(NS(=O)(=O)c3c(F)cccc3F)c2F)c(-c2ccnc(N)n2)s1	6.62 µM (active)
CC(C)C[C@@H](C(=O)N[C@H](C(=O)OC1CCCC1)c1ccccc1)[C@H](O)C(=O)NO	26.4 µM (active)
COC1CCC(C(=O)c2ccc3nc4c(cc3c2)CCCO4)CC1 (stereo not drawn)	13.2 µM (active)
CC(C)(O)CC(=O)NCCn1ccc2ncnc(Nc3ccc(Oc4cccc(C(F)(F)F)c4)c(Cl)c3)c21	0.935 µM (active)
CC[C@H](NC(=O)[C@H](C)NC)C(=O)N1C[C@@H](O)C[C@H]1Cc1c(-c2[nH]c3cc(F)ccc3c2C[C@H]2C[C@H](O)CN2C(=O)[C@H](CC)NC(=O)[C@H](C)NC)[nH]c2cc(F)ccc12	inactive
C[C@H]1COC2=C1C(=O)C(=O)c1c2ccc2c1CCCC2(C)C	20.9 µM (active)
Cn1cnc(-c2cc3nccc(Oc4ccc(NC(=S)NC(=O)Cc5ccccc5)cc4F)c3s2)c1	20.9 µM (active)
Fc1ccc(C(c2ccc(F)cc2)N2CCN(CC=Cc3ccccc3)CC2)cc1	inactive
Cc1c(-c2cccc3c(CCCOc4cccc5ccccc45)c(C(=O)O)n(Cc4cccnc4)c23)c(COc2ccc(N3CCN([S+](=O)([O-])N(C)C)CC3)cc2)nn1C	16.6 µM (active)
COc1c(C)c2c(c(O)c1CC=C(C)CCC(=O)O)C(=O)OC2	3.72 µM (active)
COc1cc(C=CC(=O)O)ccc1O	inactive
CCC(=C(CC)c1ccc(O)cc1)c1ccc(O)cc1	23.5 µM (active)
Cc1ccc2c(=O)c3cccc(CC(=O)O)c3oc2c1C	18.7 µM (active)
COc1ccc2c(c1)c(C1=C(c3c[nH]c4ccccc34)C(=O)NC1=O)cn2CCCN(C)C	0.0083 µM (active)
CC[C@]1(O)C[C@H]2CN(CCC3=c4ccccc4=N[C]3[C@@](C(=O)OC)(c3cc4c(cc3OC)N(C)[C@H]3[C@@](O)(C(N)=O)[C@H](O)[C@]5(CC)C=CCN6CC[C@]43[C@@H]65)C2)C1	0.0033 µM (active)
CN[C@@H](C)[C@H]1[C@H](O)C[C@@]2(C)[C@@H]3CC[C@H]4C(C)(C)[C@@H](NC)CC[C@@]45C[C@@]35CC[C@]12C	inactive
O=S(=O)(NCCNCC=Cc1ccc(Br)cc1)c1cccc2cnccc12	2.64 µM (active)
CNC(=O)[C@H](CC1=CN=C2C=CCC=C12)NC(=O)[C@@H](CC(=O)NO)CC(C)C	inactive
CN1CCN(c2cccc(Nc3nc4c(-c5ccc(S(C)(=O)=O)cc5)cccn4n3)c2)CC1	3.72 µM (active)
CN(CC=CC#CC(C)(C)C)Cc1cccc2ccccc12	inactive
O=C1NC(=O)C(c2cnc3ccccn23)=C1c1cn2c3c(cccc13)CN(C(=O)N1CCOCC1)CC2	5.26 µM (active)
COc1ccc2cc1Oc1ccc(cc1)C[C@H]1c3cc(c(OC)cc3CCN1C)Oc1c(OC)c(OC)cc3c1[C@H](C2)N(C)CC3	20.9 µM (active)
OCCn1cc(-c2ccc3c(c2)CCC3=NO)c(-c2ccncc2)n1	26.4 µM (active)
CCC(C)SSc1ncc[nH]1 (stereo not drawn)	23.5 µM (active)
Cc1ccccc1C(=O)c1ccc(Nc2ccc(Br)cc2N)cc1Cl	23.5 µM (active)
Fc1ccc(CNc2ncnc3ccc(F)cc23)cc1	13.2 µM (active)
